Inconclusive results are not listed. Calls of active or inactive are those of the source. Calls come from the whole dose curve; as a rule, active = well fitted cell-killing curve with a large enough effect; inconclusive = small, poorly fitted or top-dose-only effect, or effect the other way; inactive = no such curve, though single readings can be large or run the other way.
Assay: Quantitative High-Throughput drug screen in 47 multiple myeloma cell lines against the NCATS MIPE library collection: XG6_PLB cell viability assay (AID 1919865); note: nearly all actives have a fitted effect of over 40% in size
Conditions: XG6 myeloma viability, CellTiter-Glo ATP luminescence, 48 h; series mostly up to 45.8 µM; viability (% of control): at the top concentration
Procedure, shortened: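 MIPE 4.0 approved/investigational drugs; 500 cells/well; 48 h 37 °C humidified 5% CO2; CTG luminescence readout; DMSO = 100%, media = 0% viability.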
In the case of `COc1ccc(C=Cc2cc(OC)c(OC)c(OC)c2)cc1NC(=O)[C@H](N)CO`, the “viability (% of control)” value is reported as 25.2% (inactive).
With `CCN(CC)Cc1ccc2cc(COC(=O)Nc3ccc(C(=O)NO)cc3)ccc2c1` the Potency was 1.66 µM (active).
With `CC(=O)OCC(=O)[C@@]1(O)CC[C@H]2[C@@H]3CCC4=CC(=O)CC[C@]4(C)[C@@H]3C(=O)C[C@@]21C` the “viability (% of control)” value was 105% (inactive).
In the case of `COc1ccc2c(c1OC)C(=O)OC2[C@H]1c2c(cc3c(c2OC)OCO3)CCN1C` (some centres undefined), the Potency is reported as 0.0469 µM (active).
With `COc1cccc2c1C(=O)c1c(O)c3c(c(O)c1C2=O)C[C@@](O)(C(C)=O)C[C@H]3O[C@H]1C[C@H](N)[C@H](O)[C@H](C)O1` the Potency was 0.0469 µM (active).
With `C[C@H]1O[C@H](O[C@H]2[C@H](O)[C@@H](O)[C@@H](O[C@H]3[C@H](O)[C@@H](O)C(O)O[C@H]3CO)O[C@H]2CO)[C@H](O)[C@@H](O)[C@H]1N[C@H]1C=C(CO)[C@@H](O)[C@H](O)[C@@H]1O` (some centres undefined) the “viability (% of control)” value was 127% (inactive).
In the case of `CC[C@H]1OC(=O)[C@H](C)[C@@H](O[C@H]2C[C@@](C)(OC)[C@@H](O)[C@H](C)O2)[C@H](C)[C@@H](O[C@@H]2O[C@H](C)C[C@H](N(C)C)[C@@H]2O)[C@](C)(OC)C[C@@H](C)C(=O)[C@H](C)[C@@H](O)[C@]1(C)O`, the “viability (% of control)” value is reported as 120% (inactive).
In the case of `CN[C@H]1[C@@H](O)[C@@H]2O[C@@H]3O[C@H](C)CC(=O)[C@]3(O)O[C@@H]2[C@@H](NC)[C@H]1O`, the Potency is reported as 0.296 µM (active).
With `CC(=O)N[C@H]1[C@@H]([C@H](O)[C@H](O)CO)OC(C(=O)O)=C[C@@H]1N=C(N)N` the “viability (% of control)” value was 105% (inactive).

— PubChem BioAssay (NCATS)
Potency is the fitted concentration of half-maximal effect.
